# In PubChem BioAssay AID2685 (National Center for Advancing Translational Sciences (NCATS), 2010):
# Out of some 320,000 compounds screened, about 2,100 (0.66%) were called active. Roughly 53% stayed inconclusive and do not appear here. The call rests on the fitted dose curve; in most records, active means well fitted inhibition curve with a large enough effect in the signal ratio, with a control signal flat (not every such curve was filed as active); inconclusive means small, poorly fitted or top-dose-only effect, or effect the other way, or a change in a side signal; inactive means flat fitted curve, though single readings scatter; the % refers to the signal ratio. The sample as a whole holds a higher share of actives than the screen did.
# Assay: qHTS Assay for Lipid Storage Modulators in Drosophila S3 Cells;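 on cell number change: cells counted by Cell Tracker Red CMTPX staining in the red channel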; on lipid storage change, negative = inhibition: on the % scale 0 is the no-effect control and ±100 the full control effect
# Conditions: BODIPY lipid droplet fluorescence, 18-24 h, cells fed with added oleic acid; cell number change: measured here: cell count max response; series mostly up to 46.1 µM
# Procedure, shortened: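 Laser-scanning cytometry quantifies lipid droplet accumulation (500–530 nm total intensity; droplet/cell object ratio) in oleic acid-fed (400 uM added) Drosophila S3 cells treated with a concentration series. 20 uM Triacsin C defined 100% inhibition.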
# Potency means the concentration at half of the fitted maximal effect.
Compound,Potency,cell number change,"lipid storage change, negative = inhibition"
CCCNc1c(NS(=O)(=O)c2ccc(NC(=O)CC)cc2)c(=O)oc2ccccc12,inactive,-23.3%,–
COc1cccc2sc(NNC(=O)COc3ccccc3)nc12,–,5.71%,-1.29% [at 9.22 µM] (inactive)
O=C(NC(Cc1ccccc1)C(=O)O)/C(=C/c1cccc(Br)c1)NC(=O)c1ccco1 (configuration not stated),1.84 µM (active),–,–
COc1ccc(OCC(=O)NCCc2c[nH]c3ccccc23)cc1,inactive,-0.0954%,–
CC(=O)Cc1cc(=O)c2c(C)cc(O)c(C3OC(CO)C(O)C(O)C3O)c2o1 (configuration not stated),inactive,-1.27%,–
COc1ccc(C(=O)Nc2ccc(S(=O)(=O)N3CCCC3)cc2)c(OC)c1,inactive,7.48%,–
Cc1cccc([C@@H]2[C@@H]3C(=O)N(Cc4ccccc4)C(=O)[C@@H]3[C@]3(C)C(=O)N(c4ccc(Br)cc4)C(=O)N23)c1,2.31 µM (active),17.2%,–
COc1ccccc1CN1CCCC(C(=O)N2CCCCC2)C1 (configuration not stated),inactive,-12.4%,–
Cc1[nH]c(C)c(S(=O)(=O)Nc2ccc(OC(F)(F)F)cc2)c1C(=O)N1CCCCC1,4.11 µM (active),-12.7%,–
Cc1cccc(N2CC3=C(C2=O)C(c2ccccc2)NC(=O)N3C)c1 (configuration not stated),inactive,28.8%,–
CN1C(=O)/C(=C/c2cccc(Cl)c2)Sc2ccc(C(=O)N3CCCC3)cc21,inactive,–,–
CCOc1ccc(N2C(=O)c3cccnc3C2=O)cc1,inactive,-11.4%,–
Cc1cc(=O)[nH]c(SCC(=O)O)c1C#N,inactive,-1.88%,–
CC1(C)CSC(=NCCc2ccccc2)N1C(=O)c1ccc(C#N)cc1,1.3 µM (active),-0.734%,–
O=c1c(Cc2ccc(Cl)cc2)c(O)ccn1Cc1cccs1,inactive,1.85%,–
CC(C)(C)C(=O)COC(=O)c1ccc(O)cc1,inactive,15.5%,–
Cc1c(C)n(CCO)c2ncnc(Nc3ccc(F)cc3)c12,inactive,17.8%,–
COc1cc(NC(=O)c2cccnc2)c(OC)cc1NC(=O)c1ccc(Br)cc1,inactive,15.3%,–
COc1ccc(-n2c(=O)c(CCC(=O)NCCc3ccccc3F)nc3ccccc32)cc1,18.4 µM (active),2.07%,–
C/C(=N\Nc1ccc([N+](=O)[O-])cc1)c1ccc2c(c1)OCO2,inactive,-16.9%,–
COC(=O)c1cc2c(N)c(C(=O)c3ccccc3)sc2nc1C(OC)OC,inactive,-8.65%,–
CCn1nc(NC(=O)C(C)(C)C)c2cc3cccc(C)c3nc21,2.91 µM (active),12.4%,–
CCCc1cc(=O)oc2cc(OCC(=O)NCCc3ccc(S(N)(=O)=O)cc3)ccc12,inactive,-10.3%,–

Compound,Potency,cell number change,"lipid storage change, negative = inhibition"
CC(C)(C)c1ccc(NC(=O)c2cc[n+]([O-])cc2)cc1,inactive,27.8%,–
COc1cccc(N2CCN(C(C)C(=O)NC34CC5CC(CC(C5)C3)C4)CC2)c1 (configuration not stated),1.3 µM (active),-27.6%,–
CCC(CC)NC(=O)C1CC(=O)N(CCc2ccc(F)cc2)C1 (configuration not stated),inactive,–,–
Cc1ccc(NC(=O)CNC(=O)c2ccc(Br)o2)nc1,inactive,–,–
O=C(Nc1ccc(COc2ccccc2)cc1)c1cccc([N+](=O)[O-])c1,inactive,-16.9%,–
Cc1cccc(NC(=S)NC(C)C(c2ccccc2)N2CCN(C)CC2)c1C (configuration not stated),inactive,-10.3%,–
Cc1ccc(Cc2cnc(NC(=O)C3CCCO3)s2)cc1 (configuration not stated),2.06 µM (active),15.9%,–
CCN(c1cccc(C)c1)S(=O)(=O)c1cc(CN2C(=O)c3cccnc3C2=O)ccc1OC,8.2 µM (active),7.63%,–
O=C(OCC(=O)N(C1CCCCC1)C1CCCCC1)c1ccc(O)cc1,inactive,3.31%,–
Cc1ccc(-c2csc3ncnc(N4CCN(c5ccccc5O)CC4)c23)cc1,inactive,7.78%,–
Cc1ccc(/C=N/NC(=O)c2ccc(Br)o2)s1,3.66 µM (active),-8.7%,–
O=C(c1ccc(NC(=O)C2(c3ccccc3)CCOCC2)cc1)N1CCOCC1,23.1 µM (active),-1.58%,–
Cc1nn(C)c(C)c1S(=O)(=O)N(CC(=O)NCCN1CCOCC1)c1ccc(C(C)C)cc1,inactive,12.7%,–
O=C(NCCN1C(=O)S/C(=C\c2ccc(F)cc2)C1=O)c1cccc(S(=O)(=O)N2CCOCC2)c1,13 µM (active),–,–
COc1ccccc1-n1c(SCC(=O)N2CCCCC2)nc(O)c(Cc2ccccc2)c1=O,inactive,-4.53%,–
O=C(COC(=O)c1ccco1)c1ccc(S(=O)(=O)N2CCCCC2)cc1,inactive,-13.5%,–
Cc1c(N=Cc2ccco2)c(=O)n(-c2ccccc2)n1C,inactive,8.07%,–
Cc1cc2nc(SCC(=O)N(C)C)c3c(c2cc1C)CCCC3,inactive,-15.1%,–
Cc1cc(O)c(C(C)C)cc1NS(=O)(=O)c1ccccc1,inactive,-16.1%,–
COc1ccc(N2CCN(C(=O)Cn3c(=O)c4cccn4c4cccnc43)CC2)cc1,inactive,25.5%,–
COc1ccc(/C=N/NC(=O)c2cccc(NC(=O)c3ccccc3Cl)c2)cc1,inactive,-0.417%,–
CCc1ccc(OCCNC(=O)c2ccc(S(=O)(=O)N(C)C)cc2)cc1,inactive,-5.09%,–
O=C(CN1CCN(c2ccccn2)CC1)Nc1ccccc1,inactive,6.43%,–

Compound,Potency,cell number change,"lipid storage change, negative = inhibition"
CCOc1cc(-c2ccc3c(c2)OCO3)cc(=O)c2c(C)oc(C)c12,inactive,-26.2%,–
CCOc1ccc(NC(=O)CNS(=O)(=O)c2c(C)cc(C)cc2C)cc1,0.92 µM (active),–,–
CC1(C)CC(NC(=O)c2cc(S(=O)(=O)N3CCOCC3)c(Cl)cc2Cl)CC(C)(C)N1,inactive,-3.63%,–
Cc1cc(=O)oc2cc(OCC(=O)NCCCN3CCCC3=O)c(Cl)cc12,inactive,-17.4%,–
COc1cccc(NC(=O)CCc2nnc3ccc(N4CCN(c5cccc(OC)c5)CC4)nn23)c1,9.2 µM (active),-24.5%,–
CCN1CCN(S(=O)(=O)c2ccc(Cl)c(C(=O)N(C)C(c3ccccc3)c3ccccc3)c2)CC1,inactive,–,–
CCCN1CCN(C(=O)c2nn(-c3ccc(OC)cc3)c(=O)c3c2c2ccccc2n3C)CC1,inactive,-5.33%,–
CN1CCN(C(=O)C(=O)c2cn(CC(=O)N3CCCC3)c3ccccc23)CC1,inactive,-8.67%,–
CN(Cc1ccc2c(c1)OCO2)C(=O)c1cc(-c2ccccc2)c(N2CCOCC2)s1,inactive,-5.64%,–
CCCOC(=O)CCCC[C@H]1SC[C@@H](NC(=O)OC)[C@H]1NC(=O)OC,inactive,5.48%,–
O=C(NCCOc1ccccc1)c1cc([N+](=O)[O-])ccc1N1CCOCC1,inactive,-1.71%,–
CC(C)CCNC(=O)c1cccc(Cl)c1,inactive,19.2%,–
CC(=O)N(C)c1ccc(NC(=O)c2ccc([N+](=O)[O-])cc2Cl)cc1,inactive,1.5%,–
C/C(=N/NC(=O)CN(c1ccccc1)S(=O)(=O)c1ccccc1)c1ccccc1O,inactive,19.6%,–
O=C(COC(=O)c1ccc(Cl)c(S(=O)(=O)N2CCCCC2)c1)NCC1CCCO1 (configuration not stated),inactive,18.1%,–
COc1cc(C(C(=O)NC(C)(C)C)N(C(=O)CNC(=O)c2cccs2)c2ccc(C(C)C)cc2)cc(OC)c1OC (configuration not stated),inactive,12.2%,–
Cc1ccc(C)c(NC(=O)c2cc[n+](C)cc2)c1,inactive,-24.7%,–
COc1cc2c(cc1OC)CN(C(=O)Nc1ccccc1)CC2,inactive,6.01%,–
COc1ccccc1NC(=O)c1ccc(-c2ccccc2[N+](=O)[O-])o1,inactive,–,–
COC(=O)CN1C(=S)N(C)C(=O)/C1=C/c1cccs1,inactive,–,–
OCCCNc1ncnc2oc(-c3ccccc3)c(-c3ccccc3)c12,inactive,13.3%,–
COC(=O)c1ccc(CSc2nc3ccccc3c(=O)n2N)cc1,inactive,-1.8%,–
Cc1ccc(N(CC(O)CN2CCCC2)S(=O)(=O)c2ccc(C)cc2)cc1 (configuration not stated),inactive,-13%,–

Compound,Potency,cell number change,"lipid storage change, negative = inhibition"
CCOc1ccc2nc(NCCNC(=O)CC)c(C#N)cc2c1,inactive,0.214%,–
CCCCn1c(N)c(N(CCOC)C(=O)C2CCN(S(=O)(=O)c3ccc(C)cc3C)CC2)c(=O)[nH]c1=O,–,–,17.2% [at 0.0737 µM] (inactive)
Nc1nc(C2CCCN2S(=O)(=O)c2ccc(Cl)cc2)cs1 (configuration not stated),inactive,-2%,–
COc1ccc(C(=O)NC2CCCc3c2cnn3-c2cc(F)cc(F)c2)c(OC)c1OC (configuration not stated),inactive,–,–
CCOC(=O)c1c(NC(=O)C2CC=CCC2C(=O)O)sc(C)c1CC (configuration not stated),inactive,12.8%,–
O=C(NCCO)C(=O)Nc1cc2c3c(c1)CCN3C(=O)CC2,inactive,-29%,–
CCN1CCc2nc(NC(=O)c3ccc(S(=O)(=O)N(C)C)cc3)sc2C1,inactive,–,–
COc1ccc(N(CC(=O)NCc2ccco2)S(=O)(=O)c2ccccc2)cc1,inactive,3.25%,–
COc1ccccc1NC(=O)CCc1nnc2ccc(N3CCC4(CC3)OCCO4)nn12,2.06 µM (active),-20.4%,–
CCc1nn(CCCC(=O)N2CCC(C)CC2)c(=O)c2cc3occc3n12,4.11 µM (active),–,–
COc1ccccc1CCNC(=O)c1cc(-c2ccncc2)nc2ccc(Br)cc12,inactive,-14.5%,–
CCOC(=O)c1c(C)[nH]c(NC(=O)Nc2ccc(NC(C)=O)cc2)c1C,inactive,22.7%,–
COC(=O)COc1coc(CN2CCN(c3cccc(Cl)c3)CC2)cc1=O,inactive,12.5%,–
CCOC(=O)CSc1ncnc2c1cnn2-c1ccccc1,inactive,-3.98%,–
CCC(=O)Nc1ccc(Oc2ccc3c(c2)C(=O)NC3=O)cc1,inactive,-7.29%,–
COc1ccc(OC)c(/C=C/C(=O)N2C(=O)c3cccc(N)c3C2=O)c1,16.4 µM (active),10.9%,–
O=C(CSc1ccc(-c2ccccn2)nn1)N1CCCC1,inactive,4.79%,–
COc1ccc(OC)c(S(=O)(=O)NC2CC2)c1,inactive,-2.27%,–
N#C/C(=C/c1cccc([N+](=O)[O-])c1)c1nnc2n1CCCCC2,2.59 µM (active),-13.7%,–
O=C1OCCC1Sc1nnc(-c2ccc(Br)cc2)o1 (configuration not stated),inactive,7.55%,–
O=C(O)[C@H]1CCCC[C@H]1C(=O)NCCc1ccccc1,inactive,7.81%,–
